# Whole data set: some 33,000 sequences, median “E-score (-0.5 to 0.5)” near -0.012, cut for the highest 2% near 0.27. This is one part of a sample in which the highest values are shown more often than they occur.
# Target: T1, Vhr1 (UniProt P40522)
# T1 sequence: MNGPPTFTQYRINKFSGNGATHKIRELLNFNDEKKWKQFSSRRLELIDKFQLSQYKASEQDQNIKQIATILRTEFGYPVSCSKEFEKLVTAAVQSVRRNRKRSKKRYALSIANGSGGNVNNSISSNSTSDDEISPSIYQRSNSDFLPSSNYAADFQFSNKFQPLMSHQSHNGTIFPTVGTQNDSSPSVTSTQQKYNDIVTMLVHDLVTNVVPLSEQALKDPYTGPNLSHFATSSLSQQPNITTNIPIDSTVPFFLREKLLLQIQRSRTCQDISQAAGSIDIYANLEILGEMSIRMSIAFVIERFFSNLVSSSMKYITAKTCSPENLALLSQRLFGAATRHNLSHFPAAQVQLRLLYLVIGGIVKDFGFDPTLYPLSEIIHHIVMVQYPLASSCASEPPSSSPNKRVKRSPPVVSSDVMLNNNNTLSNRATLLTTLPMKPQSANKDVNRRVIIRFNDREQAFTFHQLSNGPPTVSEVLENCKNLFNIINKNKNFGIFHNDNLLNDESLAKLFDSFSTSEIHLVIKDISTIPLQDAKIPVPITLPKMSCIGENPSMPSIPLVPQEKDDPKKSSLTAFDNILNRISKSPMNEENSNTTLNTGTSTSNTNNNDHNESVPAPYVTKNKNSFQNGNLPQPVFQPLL
# Assay: PBM E-score (8-mer binding enrichment) (E-score (-0.5 to 0.5)); higher = stronger / more preferred TF binding
# Conditions: protein concentration: 200 nM; construct: GST-full length
# Procedure: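 Universal 'all 10-mer' protein binding microarrays (Agilent AMADID 015681) probed with GST-tagged S. cerevisiae TFs (full-length or DBD) made by in vitro transcription/translation (PURExpress), about 100-200 nM. Bound TF was detected with fluorescent anti-GST. Each ungapped 8-mer (which stands for itself and its reverse complement) is scored by the PBM enrichment score (E-score), a modified Wilcoxon-Mann-Whitney statistic from -0.5 to +0.5, computed with the Universal PBM Analysis Suite. Scale: above 0.35 generally sequence-specific binding.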
row,Sequence,PBM E-score
1,CTGACTAA,0.359
2,AGCGCGCG,0.0844
3,AACATCGG,0.0341
4,AAAAAAGC,-0.19
5,TCTCCACA,-0.0495
6,ACTTAGGA,-0.198
7,ACTTGTTG,-0.0998
8,GACGCAAC,-0.169
9,CGTCATAC,0.189
10,GTGACTAA,0.428
11,GGAATCAA,0.154
12,ACGTTCGC,-0.141
13,AGGAGGGG,0.284
14,AAATCAGA,0.0175
15,AAACCATC,0.273
16,ACTAATCG,0.251
17,ATCAGTCG,0.23
18,ATTCGATG,0.0921
19,AGGAGTAA,0.0927
20,ACACCTGC,0.0726
21,CGAGCGAG,0.262
22,GGTCTTTA,-0.0868
23,GCACCCAA,-0.0528
24,AGGAGACG,-0.176
25,ACACGACC,0.109

row,Sequence,PBM E-score
1,AGTAATCC,0.0334
2,AACCTCAA,-0.195
3,CGGGTGAC,0.143
4,GCCGGCCA,-0.136
5,CAGCTAGA,0.0392
6,ACGAGTTG,0.0198
7,GCGACTTA,-0.104
8,GCTATGAC,0.201
9,ATACTGTA,0.224
10,GGTATGAC,0.231
11,CGGAATCA,0.412
12,AACCCACC,0.313
13,ATGGCTTC,0.00791
14,ACCCAGGC,0.302
15,GTCTGTGA,0.235
16,GGTTAGAC,-0.00016
17,AGTCACGA,0.411
18,CTAATGAA,0.0817
19,CGGCCAAC,0.0556
20,ATACTGAG,0.302
21,AAAGTCAT,0.256
22,ATAATCAC,0.308
23,AAGGGCTC,-0.218
24,CAAAAGGA,-0.2
25,ACCCACCT,0.0548

row,Sequence,PBM E-score
1,CAAGTTCC,-0.216
2,AAGCCTCG,0.00094
3,GCAGCTTA,-0.0202
4,CATGCATA,0.0152
5,ACTCATAG,0.264
6,GAGCCAAC,-0.0688
7,CACCATGA,0.143
8,CAATCAAG,0.00756
9,ACACAGCA,0.286
10,CGTTAGAA,-0.323
11,TCAGTTAA,-0.108
12,AACCGCGA,0.278
13,ATGACTGA,0.368
14,CTCCCCGC,0.325
15,CAAAGAGA,-0.299
16,CACCCGAC,0.0689
17,GAGGCGGC,0.0803
18,ACTATCTA,0.184
19,GTACCCGA,-0.161
20,CAACCGCG,0.3
21,GTATATAC,0.0568
22,GGGAATCA,0.307
23,TAACAGAA,-0.069
24,AAGCTACC,0.00426
25,CGTGACGC,-0.144

row,Sequence,PBM E-score
1,CCCGCCCA,0.301
2,ATTTGACA,-0.00873
3,CAGAACAG,0.066
4,GTGGTAAC,-0.0602
5,GCTAAACA,-0.0852
6,GCAGCCCA,0.0376
7,CCTGACTA,0.391
8,CCGATCAC,0.0847
9,CATCCGAG,0.15
10,AACTCGCA,-0.0141
11,ACCACATC,0.276
12,TGGACACA,0.0645
13,ACCGACTA,-0.0288
14,CAGTCGGC,0.0497
15,ACGCTTAC,-0.205
16,GCAGTGGC,0.0117
17,AGTGATTA,0.216
18,AGAATCAC,0.228
19,GGCAAAGA,-0.0131
20,GGCAAGCA,-0.224
21,ACTATATC,0.198
22,CACACAGA,0.263
23,CCCGGACG,-0.133
24,CAGACTCG,0.0994
25,GCAGCTCA,-0.254

row,Sequence,PBM E-score
1,CGTGAAAC,-0.243
2,TACGATGA,0.11
3,GATCCCTA,-0.0993
4,CCAGCTGC,-0.105
5,ATATATAA,0.247
6,AGGGGCGG,0.348
7,ACGTGATG,0.00697
8,AATTGACT,0.149
9,ATGACTGC,0.41
10,CACGAGTA,0.0881
11,ACCATGAA,0.276
12,AAGCCATT,0.0335
13,ACTCACAT,0.286
14,AGCAGTCA,0.256
15,ACATAGCT,-0.216
16,TCTACTCA,0.112
17,ACTGTAGA,0.0811
18,ACTCATCC,0.412
19,CGGACTCA,0.381
20,ACCTATAG,-0.144
21,AACCCCTA,-0.0392
22,GGCGCGAC,0.275
23,CTCCCCGA,-0.116
24,GCGTGGCA,-0.22
25,GCACAGAA,-0.0823

row,Sequence,PBM E-score
1,AAACAAGA,0.121
2,GAGATTTA,-0.176
3,ATTCATAG,0.0981
4,ATACTATC,0.128
5,ATGCTGTG,0.116
6,GCACCGAC,0.0173
7,CTTAGTCA,0.376
8,CGATGGGC,0.297
9,CTGACTTC,0.195
10,AGTTTGAT,0.0522
11,TCTGTTCA,0.151
12,GGCTCCTA,-0.136
13,CATGTCTA,0.0965
14,GTCAGGTA,0.126
15,AGTCTGAC,0.148
16,ACTCAATG,0.159
17,CATCTATA,0.0881
18,CAAGAGTA,0.167
19,ACAGTCAG,0.228
20,TGGATCCA,-0.0454
21,TCCCCCCA,-0.233
22,CATAGTCC,0.115
23,GCGAAACC,-0.0227
24,CATAATCA,0.308
25,AAGTTCGG,-0.155

row,Sequence,PBM E-score
1,GCTCACCC,0.265
2,CGGCCTCA,0.024
3,GGGAACCA,0.176
4,ATGGTTCA,0.366
5,ACCGAGTC,0.254
6,CGCGCGAC,0.162
7,ACAAATCG,0.0133
8,AACCCATA,0.271
9,ATAATCAT,0.389
10,CGGATCTA,-0.0646
11,CATGGCTC,0.28
12,CCATAGTC,0.225
13,CTCACTCA,0.0981
14,TAGGAAAA,-0.22
15,ATTAATCA,0.217
16,CAGTCAGC,0.232
17,GCCTTCAC,-0.0812
18,CTGAGTCC,0.292
19,CCGTTACG,-0.0486
20,AGAATTAA,-0.301
21,TGGTCCAA,-0.0804
22,TATTCAGA,0.178

# — the supplement of paper PMC3334620
